# Laboratory results taken from the supplement of paper PMC13380429.
# Structures can show the parent of a compound that is named as a salt. A number with no mark means an inactive call.
# Test system: Vero E6 infected with SARS-CoV-2
# Assay: inhibition of SARS-CoV-2 cytopathic effect; higher = more antiviral protection, active = above 15
# Conditions: 100 nM; 48 h
row,Compound,inhibition of SARS-CoV-2 cytopathic effect [%]
1,N[C@@H]1CCN(c2cccnc2)C1,1.46
2,O=C1c2ccccc2-c2n[nH]c3cccc1c23 [pyrazolanthrone],-1.61
3,CCC(=O)O[C@H]1CC[C@H]2[C@@H]3CCC4=CC(=O)CC[C@]4(C)[C@H]3CC[C@]12C,-12.5
4,N[C@@H](CSCCCO)C(=O)O [fudosteine],0.76
5,CC(C)(Cc1c[nH]c2ccc(Cl)cc12)NCCOc1ccccc1OCC1CC1,0.78
6,Cc1cccc(C)c1NC(=O)c1ccccc1C(=O)O [ftaxilide],-1.2
7,CO[C@H]1/C=C/O[C@@]2(C)Oc3c(C)c(O)c4c(O)c(c(/C=N/N5CCN(C)CC5)c(O)c4c3C2=O)NC(=O)/C(C)=C\C=C\[C@H](C)[C@H](O)[C@@H](C)[C@@H](O)[C@@H](C)[C@H](OC(C)=O)[C@@H]1C [rifampin],-2.5
8,CCN(CC)Cc1ccc(C(=O)N(CCc2ccccc2OC)[C@@H]2CCNC2)cc1,-1.66
9,CCc1cc(Cl)c(OC)c(C(=O)NC[C@@H]2CCCN2CC)c1O [eticlopride],1.17
10,C=C(C)[C@@H]1CC[C@]2(C(=O)O)CC[C@]3(C)[C@H](CC[C@@H]4[C@@]5(C)CC[C@H](O)C(C)(C)[C@@H]5CC[C@]43C)[C@@H]12 [betulinic-acid],-2.01
11,CC/C(=C(\c1ccc(O)cc1)c1ccc(OCCNC)cc1)c1ccccc1 [Endoxifen HCl],10.6
12,O=P1(N(CCCl)CCCl)NCCCO1 (stereo unspecified) [cyclophosphamide],-0.35
13,NCCc1c[nH]c2ccc(O)cc12 [serotonin],2.41
14,C[C@H]1c2cccc(O)c2C(=O)C2=C(O)[C@]3(O)C(=O)C(C(N)=O)=C(O)[C@@H](N(C)C)[C@@H]3[C@@H](O)[C@@H]21 [doxycycline],0.42
15,N=C(NCc1ccc(Cl)cc1)SCCCc1c[nH]cn1 [clobenpropit],1.78
16,CCn1nc(C)c2c1C(c1ccccc1)=NCC(=O)N2 [ripazepam],0.56

row,Compound,inhibition of SARS-CoV-2 cytopathic effect [%]
1,COc1cc(CCc2cc(NC(=O)c3ccc(N4CC(C)NC(C)C4)cc3)n[nH]2)cc(OC)c1 (stereo unspecified),1.04
2,CCOC(=O)CCC(=O)O[C@H]1[C@H](O[C@@H]2[C@@H](C)[C@H](O[C@H]3C[C@@](C)(OC)[C@@H](O)[C@H](C)O3)[C@@H](C)C(=O)O[C@H](CC)[C@@](C)(O)[C@H](O)[C@@H](C)C(=O)[C@H](C)C[C@@]2(C)O)O[C@H](C)C[C@@H]1N(C)C [erythromycin-ethylsuccinate],0.57
3,COc1ccc(-c2ccc3cc(C(=O)O)ccc3c2)cc1C12CC3CC(CC(C3)C1)C2 [adapalene],2.4
4,C=C1C[C@@]2(O)O[C@@]3(C[C@H]2C(C)C)[C@@H](C)CC[C@@H]13 [curcumol],1.91
5,O=C(O)CN1C(=O)c2cccc3cccc(c23)C1=O [alrestatin],3.59
6,CCCCOc1ccc(-c2cncc(C(=O)NCc3cccnc3N3CCOCC3)c2)cc1Cl,-0.55
7,O=C(c1cccc(Br)c1)N1CCC(N2CCCC2)CC1,-0.46
8,CC[C@H]1[C@@H](O)[C@@H]2[C@H](CC[C@]3(C)[C@@H]([C@H](C)CCC(=O)O)CC[C@@H]23)[C@@]2(C)CC[C@@H](O)C[C@@H]12 [obeticholic-acid],1.03
9,CC(C)(C#N)c1ccc(N2C(=O)OCc3cnc4ccc(-c5cnc6ccccc6c5)cc4c32)cc1,2.65
10,c1cc(-c2cnn3cc(-c4ccc(N5CCNCC5)cc4)cnc23)c2cccnc2c1,-4.29
11,c1ccc(N2CCN(CCCOc3ccc4c(c3)OCO4)CC2)cc1,-4.95
12,CC(C)(C)NCC(O)c1cc(Br)no1 (stereo unspecified) [broxaterol],-1.23
13,Nc1nc(=O)n([C@H]2C[C@H](O)[C@@H](CO)O2)cc1Cl [cytochlor],0.45
14,COc1cc(OC)c(C(=O)CCCN2CCCC2)c(OC)c1 [buflomedil],4.02
15,CCCCCCCCC(=O)N[C@H](CN1CCCC1)[C@H](O)c1ccc2c(c1)OCCO2,2.54
